Test systems include HCT-15 colon; HT29 colon; SNB-75 CNS; SNB-19 CNS; U251 CNS; PC-3 prostate; SK-MEL-5 melanoma; UACC-62 melanoma; LOX IMVI melanoma; SK-MEL-28 melanoma; SK-MEL-2 melanoma; EKVX NSCLC; SN12C renal; UO-31 renal; TK-10 renal; ACHN renal; CAKI-1 renal; A498 renal; CCRF-CEM leukemia; MOLT-4 leukemia.
Holding throughout (assay): NCI-60 one-dose screen, 48 h (100 = growth as untreated, 0 = no growth, -100 = all killed)
Settings in all cases: 10 µM unless noted

The structures appear in SMILES notation. This is part of a sample that, as a whole, favours compounds with a hit. Of some 83,000 tested, about 20% had one in any assay.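 Single-dose data. Exposure time 48 hours. Values below 10 considered active.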 Unmarked numbers belong to inactive results. Calls of active or inactive are those of the source.

For `O=[N+]([O-])c1cccc(-c2nc(-c3ccc(Cl)cc3Cl)cn2-c2ccccc2)c1`, the growth with HCT-15 colon is -6.56% (active); with HT29 colon it was -67.8% (active); in the assay on SNB-75 CNS, -56.7% (active); with SNB-19 CNS it was 53.7%; with U251 CNS, -60.5% (active); with PC-3 prostate it was -47.7% (active). Moreover, the growth in the assay with SK-MEL-5 melanoma was 71.4%; with UACC-62 melanoma, 31.3%; in the assay on LOX IMVI melanoma, 3.46% (active); in the assay on SK-MEL-28 melanoma, -16.4% (active); with SK-MEL-2 melanoma, 52.4%; in the assay on EKVX NSCLC it was -8.4% (active). Further, the growth was 11.5% in the assay on SN12C renal; 2.03% (active) in the assay with UO-31 renal; 29.3% with TK-10 renal; -52.1% (active) with ACHN renal; -68.8% (active) in the assay on CAKI-1 renal; -33.2% (active) with A498 renal. The results for the growth with CCRF-CEM leukemia and with MOLT-4 leukemia were 95.5% and 45.4%, respectively.
With `CC1=CC2(C)/C=C(C)/C=C\CC(O)/C=C3/C=CC(=C4C(=O)OC2(CC1C)C4=O)OC3` (stereo not given), the growth in the assay on HCT-15 colon is -56.9% (active); in the assay with HT29 colon, -6.52% (active); with SNB-75 CNS it was 53.3%; in the assay on SNB-19 CNS, 56.4%; in the assay with U251 CNS, -50.2% (active); in the assay with PC-3 prostate, -8.09% (active). The growth with SK-MEL-5 melanoma is 56.7%; in the assay with UACC-62 melanoma, 6.46% (active); with LOX IMVI melanoma, -89.1% (active); in the assay with SK-MEL-28 melanoma it was -87.6% (active); with SK-MEL-2 melanoma it was -89.2% (active); in the assay with EKVX NSCLC, 34.8%. Besides, the growth in the assay with SN12C renal is -40.8% (active); in the assay on UO-31 renal, -53% (active); with TK-10 renal, -86.8% (active); with ACHN renal, -94.7% (active); in the assay on CAKI-1 renal it was -89.5% (active); with A498 renal it was 55.3%. For the same molecule, the growth with CCRF-CEM leukemia is -39.4% (active); in the assay with MOLT-4 leukemia, -35.1% (active).
`CC(=O)Nc1ccc(S(=O)(=O)NC2CCCCC2)cc1`: the growth in the assay on HCT-15 colon is 95.9%; with HT29 colon it was 95.4%; in the assay on SNB-75 CNS, 86.3%; in the assay with SNB-19 CNS it was 96.2%; in the assay on U251 CNS, 91%; in the assay on PC-3 prostate, 94.6%. In addition, the growth is 98.2% with SK-MEL-5 melanoma; 91.4% in the assay on UACC-62 melanoma; 95.8% with LOX IMVI melanoma; 98.3% with SK-MEL-28 melanoma; 108% in the assay with SK-MEL-2 melanoma; 95.2% in the assay on EKVX NSCLC. Further, the growth in the assay with SN12C renal was 91%; in the assay with UO-31 renal, 85.2%; in the assay with TK-10 renal, 90.2%; in the assay on ACHN renal, 91.7%; in the assay on CAKI-1 renal it was 98.5%; in the assay with A498 renal, 64.3%. For the same molecule, the growth is 96.3% in the assay with CCRF-CEM leukemia and 101% in the assay on MOLT-4 leukemia.
Regarding `COC(=O)Nc1nc2ccc(C(=O)c3cccc(I)c3)cc2[nH]1`, the growth is 11.8% in the assay on HCT-15 colon; 2.12% (active) in the assay with HT29 colon; -15.3% (active) with SNB-75 CNS; 33.6% with SNB-19 CNS; 13.6% in the assay on U251 CNS; 20.9% with PC-3 prostate. Further, the growth in the assay on SK-MEL-5 melanoma is -33.9% (active); in the assay on UACC-62 melanoma, 24.8%; in the assay with LOX IMVI melanoma, 16.6%; in the assay with SK-MEL-28 melanoma it was 49.4%; in the assay on SK-MEL-2 melanoma, 12.1%; in the assay with EKVX NSCLC it was 29.9%. For the same molecule, the growth with SN12C renal was 23.3%; in the assay on UO-31 renal it was 28.8%; in the assay on TK-10 renal it was 42.4%; in the assay with ACHN renal it was 17.5%; in the assay on CAKI-1 renal, 5.37% (active); with A498 renal it was -15.3% (active). Moreover, the growth is 5.32% (active) in the assay on CCRF-CEM leukemia and 19.1% in the assay with MOLT-4 leukemia.
Consider `COC(=O)Nc1ccc(NC(=O)OC)cc1`, for which the growth in the assay with HCT-15 colon was 108%; in the assay on HT29 colon it was 98.4%; in the assay on SNB-75 CNS it was 80%; in the assay on SNB-19 CNS it was 103%; with U251 CNS, 99.1%; with PC-3 prostate, 77.7%. Also, the growth in the assay with SK-MEL-5 melanoma was 99.1%; with UACC-62 melanoma, 103%; in the assay on LOX IMVI melanoma, 99%; with SK-MEL-28 melanoma, 116%; in the assay on SK-MEL-2 melanoma, 88.5%; with EKVX NSCLC, 103%. The growth with SN12C renal was 104%; with UO-31 renal, 87.6%; in the assay with TK-10 renal, 94.4%; in the assay with ACHN renal, 115%; with CAKI-1 renal it was 93.4%; with A498 renal, 97.2%. In addition, the growth was 68.1% with CCRF-CEM leukemia and 100% with MOLT-4 leukemia.
`O=C(O)CNC(=O)CN1C(=O)c2ccccc2C1=O`: the growth in the assay with HCT-15 colon was 105%; in the assay with HT29 colon, 110%; in the assay on SNB-75 CNS, 90.4%; with SNB-19 CNS, 108%; in the assay with U251 CNS, 96.8%; in the assay with PC-3 prostate, 84.1%. Also, the growth in the assay on SK-MEL-5 melanoma is 99.6%; in the assay on UACC-62 melanoma it was 108%; in the assay with LOX IMVI melanoma, 95%; in the assay with SK-MEL-28 melanoma it was 103%; in the assay on SK-MEL-2 melanoma, 114%; with EKVX NSCLC, 103%. The growth in the assay on SN12C renal is 99.1%; in the assay on UO-31 renal, 86.3%; in the assay on TK-10 renal, 104%; in the assay with ACHN renal, 103%; with CAKI-1 renal, 95.9%; in the assay on A498 renal, 104%. The growth with CCRF-CEM leukemia is 81.1%; in the assay on MOLT-4 leukemia, 91.8%.
In the case of `Cc1ccccc1C(c1ccccc1)c1ccccc1C`, the growth with HCT-15 colon was 95.6%; in the assay on HT29 colon it was 95.8%; in the assay on SNB-75 CNS it was 79.5%; in the assay on SNB-19 CNS it was 98.7%; in the assay with U251 CNS, 99.3%; with PC-3 prostate, 83.2%. The growth in the assay with SK-MEL-5 melanoma was 77.8%; in the assay with UACC-62 melanoma it was 100%; in the assay with LOX IMVI melanoma, 94.9%; in the assay on SK-MEL-28 melanoma it was 103%; in the assay with SK-MEL-2 melanoma it was 101%; in the assay on EKVX NSCLC, 96.3%. The growth in the assay with SN12C renal is 96.8%; with UO-31 renal, 79.2%; in the assay on TK-10 renal it was 100%; with ACHN renal, 94.2%; in the assay on CAKI-1 renal, 87.6%; with A498 renal, 83.6%. In addition, the growth with CCRF-CEM leukemia was 83.3%; with MOLT-4 leukemia it was 93.5%.
In the case of `CCN(CC)CCCC(C)Nc1cc(-c2cccc(OC(F)(F)F)c2)nc2ccc(N3CCCC3)cc12` (stereo not given), the growth was -14.1% (active) with HCT-15 colon; -24.1% (active) in the assay with HT29 colon; 66.5% in the assay on SNB-75 CNS; 24.2% in the assay on SNB-19 CNS; -58.4% (active) with U251 CNS; 14.3% in the assay on PC-3 prostate. Besides, the growth with SK-MEL-5 melanoma is -98.1% (active); in the assay on UACC-62 melanoma it was -86.5% (active); in the assay with LOX IMVI melanoma, -80.5% (active); in the assay with SK-MEL-28 melanoma, -93% (active); with SK-MEL-2 melanoma it was -71.2% (active); in the assay on EKVX NSCLC, 49.9%. Further, the growth in the assay with SN12C renal was 38.1%; in the assay on UO-31 renal it was 23.7%; in the assay with TK-10 renal, 12.2%; with ACHN renal, -19.5% (active); with CAKI-1 renal, -53% (active); in the assay on A498 renal, 29.4%. The growth in the assay on CCRF-CEM leukemia was -22.4% (active); with MOLT-4 leukemia it was 2.34% (active).
